In all, about 3,700 sequences were measured (“z-score”: median about 4, highest 2% from about 8.4 on). The sample as a whole holds a higher share of the highest values than the screen did.
Tests used:
PU.1 (IVT) [1] = biological target: PU.1 (IVT) (UniProt P17947 1-270); assay: protein-binding microarray (PBM); 20 mM HEPES pH 7.9, 100 mM NaCl, 1 mM DTT, 0.2 mg/mL BSA, 0.02% Triton X-100, 2% milk, 0.4 mg/mL salmon testes DNA; 1 h; temperature not stated; high values mean tight binding; details: dsDNA, one strand shown
In short: (§1)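 Custom double-stranded DNA microarrays bearing 20-bp genomic sites and single-nucleotide variants (10 probes per site, 5 per orientation) were incubated for 1 h with full-length untagged PU.1 made by coupled human in vitro transcription/translation, in HEPES pH 7.9 with 100 mM NaCl, 2% milk and salmon testes DNA. Anti-PU.1 and a fluorescent secondary antibody detected the bound protein. Each binding value is a z-score from scanned fluorescence after linear-regression normalisation.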

PU.1 (IVT) [2] = biological target: PU.1 (IVT) (UniProt P17947 1-270); assay: as above; details: dsDNA, one strand shown; remark: listed apart in the source
In short: as §1

Row | Sequence | binding signal (PU.1 (IVT) [1]) [z-score] | binding signal (PU.1 (IVT) [2]) [z-score]
1 | GCCTAGCACTAGATGAGGAAGTACTGTGCGTGCTAGGTCTTGATTCGCTTGACGCTGCTG | 6.57 | 
2 | GCCTAGCACTTTAACAGGAAGTGAAACCAGTGCTAGGTCTTGATTCGCTTGACGCTGCTG | 4.61 | 
3 | GCCTAGCACCAAAAAGGGAAGTGGGTTGAGTGCTAGGTCTTGATTCGCTTGACGCTGCTG |  | 7.02
4 | GCCTAGCACTGAAACAGGAAGTGAGACCAGTGCTAGGTCTTGATTCGCTTGACGCTGCTG |  | 6.68
5 | GCCTAGCACGGAATAGGGAAGTGAAACTGGTGCTAGGTCTTGATTCGCTTGACGCTGCTG | 6.68 | 
6 | GCCTAGCACGAAAAGGGGAACTGAAACTAGTGCTAGGTCTTGATTCGCTTGACGCTGCTG |  | 6.15
7 | GCCTAGCACAAAAAGAGGAAGAGGAGGAGGTGCTAGGTCTTGATTCGCTTGACGCTGCTG | 5.1 | 
8 | GCCTAGCACAAAAGGAGGAAGTGATCCCTGTGCTAGGTCTTGATTCGCTTGACGCTGCTG |  | 6.77
9 | GCCTAGCACAAAAAGAGGAAGTGAGCTTAGTGCTAGGTCTTGATTCGCTTGACGCTGCTG |  | 8.51
10 | GCCTAGCACAAAAGGAGGAAGTGGGGGGAGTGCTAGGTCTTGATTCGCTTGACGCTGCTG | 6.01 | 
11 | GCCTAGCACAAAAAGAGGAAGTGCCCTGTGTGCTAGGTCTTGATTCGCTTGACGCTGCTG |  | 8.56
12 | GCCTAGCACAAAAGGAGGAAGTGAAAGTAGTGCTAGGTCTTGATTCGCTTGACGCTGCTG |  | 6.69
13 | GCCTAGCACAAAGAAAGGAAGTGGCCTGTGTGCTAGGTCTTGATTCGCTTGACGCTGCTG |  | 2.71
14 | GCCTAGCACAAAAAAGAGAAGTGGGGGAAGTGCTAGGTCTTGATTCGCTTGACGCTGCTG |  | 5.77
15 | GCCTAGCACAAAAAGAGGAAGTGGGGGAGGTGCTAGGTCTTGATTCGCTTGACGCTGCTG |  | 8.59
16 | GCCTAGCACAAAAAAAGGAAGTGAGAGCTGTGCTAGGTCTTGATTCGCTTGACGCTGCTG | 6.29 | 
17 | GCCTAGCACAAAAAGAGGAAGGGGAAGAAGTGCTAGGTCTTGATTCGCTTGACGCTGCTG | 6.26 | 
18 | GCCTAGCACAAAAAGAGGAAGTGCACAAGGTGCTAGGTCTTGATTCGCTTGACGCTGCTG |  | 8.64
19 | GCCTAGCACTGATAGAGGAAGTGCAACCAGTGCTAGGTCTTGATTCGCTTGACGCTGCTG | 4.92 | 
20 | GCCTAGCACGATAGCAGGAAGTGAAACTAGTGCTAGGTCTTGATTCGCTTGACGCTGCTG | 3.14 | 
21 | GCCTAGCACGCAGAGAGGAAGTGTGAATGGTGCTAGGTCTTGATTCGCTTGACGCTGCTG | 3.72 | 
22 | GCCTAGCACTGAGAGGAGAAGTGAAACCCGTGCTAGGTCTTGATTCGCTTGACGCTGCTG |  | 1.26
23 | GCCTAGCACATTTCTGGGAAGTGAAACTAGTGCTAGGTCTTGATTCGCTTGACGCTGCTG | 1.93 | 

Row | Sequence | binding signal (PU.1 (IVT) [1]) [z-score] | binding signal (PU.1 (IVT) [2]) [z-score]
24 | GCCTAGCACATAAAAGGGAAGTGGGGCATGTGCTAGGTCTTGATTCGCTTGACGCTGCTG | 5.38 | 
25 | GCCTAGCACAGAAAAAGGAAGTGAGCAAAGTGCTAGGTCTTGATTCGCTTGACGCTGCTG | 5.53 | 
26 | GCCTAGCACTTAAAGAGGAAGAGCATCTTGTGCTAGGTCTTGATTCGCTTGACGCTGCTG | 3.21 | 
27 | GCCTAGCACTCAAAGAGGAAGTGACATTTGTGCTAGGTCTTGATTCGCTTGACGCTGCTG |  | 7.03
28 | GCCTAGCACGAAAAAGGGAACTGGTTGGGGTGCTAGGTCTTGATTCGCTTGACGCTGCTG |  | 5.22
29 | GCCTAGCACGGAAGAAGGAAGTGGGGGCCGTGCTAGGTCTTGATTCGCTTGACGCTGCTG |  | 3.66
30 | GCCTAGCACAGGAGGAGGAAGTGGGGGGAGTGCTAGGTCTTGATTCGCTTGACGCTGCTG |  | 4.05
31 | GCCTAGCACGATAAGAGGAACTGTAAGCTGTGCTAGGTCTTGATTCGCTTGACGCTGCTG |  | 3.92
32 | GCCTAGCACTGAGAGGAGAAGTGAAATCTGTGCTAGGTCTTGATTCGCTTGACGCTGCTG | 1.39 | 
33 | GCCTAGCACCAAATTAGGAACTGATGCGGGTGCTAGGTCTTGATTCGCTTGACGCTGCTG | 2.14 | 
34 | GCCTAGCACGCTAAGAGGAAGTCCTCTGTGTGCTAGGTCTTGATTCGCTTGACGCTGCTG | 5.07 | 
35 | GCCTAGCACAAAAAGAGGAAGTGGTACAAGTGCTAGGTCTTGATTCGCTTGACGCTGCTG |  | 8.76
36 | GCCTAGCACAAAAAGAGGAAGGGACCCAAGTGCTAGGTCTTGATTCGCTTGACGCTGCTG |  | 5.29
37 | GCCTAGCACAAAAAAAGGAAGTGCTCAAGGTGCTAGGTCTTGATTCGCTTGACGCTGCTG | 6.42 | 
38 | GCCTAGCACACAAAGGGGAAGTGCTAGGGGTGCTAGGTCTTGATTCGCTTGACGCTGCTG | 6.35 | 
39 | GCCTAGCACAAAAAGAGGAAGTGATGATGGTGCTAGGTCTTGATTCGCTTGACGCTGCTG |  | 9.07
40 | GCCTAGCACAAAAAAAGGAAGTGGTAGCAGTGCTAGGTCTTGATTCGCTTGACGCTGCTG |  | 6.75
41 | GCCTAGCACAAAAAGCGGAAGTGCAAAAGGTGCTAGGTCTTGATTCGCTTGACGCTGCTG |  | 8.5
42 | GCCTAGCACAAGAGGAGGAAGTGAGAGAGGTGCTAGGTCTTGATTCGCTTGACGCTGCTG |  | 4.33
43 | GCCTAGCACAAAAAGAGGAAGGGTGGCTGGTGCTAGGTCTTGATTCGCTTGACGCTGCTG | 4.91 | 
44 | GCCTAGCACAAAAAAAGGAAGTGAGATAAGTGCTAGGTCTTGATTCGCTTGACGCTGCTG |  | 6.74
45 | GCCTAGCACAAAAGGAGGAAGTGATGATGGTGCTAGGTCTTGATTCGCTTGACGCTGCTG | 6.55 | 
46 | GCCTAGCACAAAAAGAGGAAGTGAGATGGGTGCTAGGTCTTGATTCGCTTGACGCTGCTG |  | 8.88

Reference: PMC6451091, “NextPBM: a platform to study cell-specific transcription factor binding and cooperativity”
